According to the supplement of paper PMC6555819:

Each sequence was assayed on RARb:RXRa (NR concentration 270 nM, RXRa partner concentration 90 nM) (assay: PBM binding z-score (relative to random genomic background probes); higher = stronger binding; sequences stand for … in GC…GCGATTGACAGCGTAGAATGAAGG).
How it was run: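 Ligand-free nuclear receptor dimers were applied to custom Agilent 4×180K protein-binding microarrays whose double-stranded probes carried direct-repeat seeds, single-nucleotide variants, half-site ablations and random human genomic background sequences in 34-nt variable regions. Incubation lasted 1 h. Binding z-scores were computed against the random background probes from regression-normalized fluorescence.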
Work on CGTCCAAGGTCATAGGAGATCAGTGAAGACAGAT yielded a PBM binding z-score of 4.89. Work on CCTTACGGGTCAAGGCTATAGCACGGGTGGTACG yielded a PBM binding z-score of 3.98. CGAACGAGGGCATGAGTTGATAGCAAATGCCGAT was tested, and the PBM binding z-score was 2.11. Work on CCAGACAGGTGAGAAGGTAACTCCGCCTCGATTA yielded a PBM binding z-score of 0.539. TCTACTAGTTGATTAGGGCAACCGAAACAGCGGA gave a PBM binding z-score of 0.694. GAGACAGGGTCAAGGCCAGAGTACGCGTATTGAT showed a PBM binding z-score of 4.2. TCTAGTTGGTCACGGAGGTCACTCACGACGGGTA showed a PBM binding z-score of 3.47. Work on CTCGAAAGGTCGGTTGAGGTGTGTATACGGATAA yielded a PBM binding z-score of 2.68. CCTACTGGGCCATTCAGAGTTCATTGATCATATG showed a PBM binding z-score of 1.82. CAGCCTAGGTTAGGGCCAGTATAGGAGGAACGTT gave a PBM binding z-score of 0.516. GCGACTGGGGCCAAGCAGGTTACCATAAGGTTGG was tested, and the PBM binding z-score was 1.14. CGAACGAGGGCATGAGTTGATGGCAAATGCCGAT was tested, and the PBM binding z-score was 1.99. Work on GGAACGATGGCAAGTTGATAGCAGAGTTTGATGG yielded a PBM binding z-score of -0.496. CGTCCAAGGTCAAAGGTCAGTCAAGAGATGACGG showed a PBM binding z-score of 5.97. CGTCCAAGGTCAAAGGTCAGTGCAGAGATGACGG gave a PBM binding z-score of 5.77. For CCTTCTGGGCCAAAGGTCATTGATTCCAATGCTC, the PBM binding z-score was 4.44. Work on TTTTGTAGATCAAGCAGGTTAAGAAAGCCTGAGT yielded a PBM binding z-score of 0.329. AAGACAGGGTCATCGTAGGCCAGAGTACGCACAG showed a PBM binding z-score of 4.23. With GCTAGCAGGCCATTTAGGTCACTCAATGACGGGC the PBM binding z-score was 1.8. With AATACAGGGTCACTAGGCCAGAGTTGGTACGAAT the PBM binding z-score was 4.29. TCATATAGGTAATACAGGTGAAAGTGGGCATCTA showed a PBM binding z-score of 0.826. With CGAACTAGGTCTAGGACAGTGAATCTCCGCACGC the PBM binding z-score was -0.221. In the case of GCATATAGGTAATACCAGGTGAAAGTCCGATTGT, the PBM binding z-score is reported as -0.00831. For TCAGAAAGGTGAAGGTAACTCAGGTACGCAGTCG, the PBM binding z-score was 3.25. Sequence GGAACGAGGGCATACGAGTTGATAGCATGGCGAT has a PBM binding z-score of 1.7. For AGAATGAGGTTACCGAAGATCAGGGAAACGCTTG, the PBM binding z-score was 2.19. For CCGACTGGGGCAGAAAGGTAACCATACCATCCGG, the PBM binding z-score was 0.706. Work on AGTCACAGTTCACTAGGTAACGTAAGATTCAGCT yielded a PBM binding z-score of 2.31. GATCGGAGGACAAGGTCAGAGCTTTGTCCGTAGA was tested, and the PBM binding z-score was 3.47. With CTCGAAAGGTCGGTTGAGGCGAGTATACGGATAA the PBM binding z-score was 2.66. For ACAGACAGGTGTTGAAGGTAACTCAGGCTATCAT, the PBM binding z-score was -0.084. GTACCAAGGTGAATAGGTCATTGATGAGTAGGCG gave a PBM binding z-score of 3.56. With AGAATAAGGTTATTAAGATCAGGGAATTGCGGTC the PBM binding z-score was 1.72. ATTTCTAGGTAAAGATAGTTCAGTGAATGCAAAT was tested, and the PBM binding z-score was 0.8. Sequence CGAACTAGGTCAAGGACTGTGAATCTCCGCACGC has a PBM binding z-score of 4.01. Sequence TCTTGTAGATCAACAGGAGGTTAAGAATGATCGA has a PBM binding z-score of 0.678. Sequence CGTCCAAGGTCAATGCTTGGTCAGTGAAAGCATT has a PBM binding z-score of 5.03. CCTATTAGTCGACCATAAGGGCAACCGAAGCTCG was tested, and the PBM binding z-score was 1.24. TATACAGGGTCAAAGGCGAGAGTACGAATGTCGA gave a PBM binding z-score of 4.45. Sequence TCTTGTAGATCAATAGAGGTTAAGGAAGTGCGCT has a PBM binding z-score of 1.04.
